# Data: the supplement of paper PMC11482750
# ± gives the standard deviation of the averaged measurements.
# Compound: CCC/C=C/C=O [trans-2-hexenal]
# Assay: control-subtracted net OSN firing rate; higher = stronger neuronal activation
# Conditions: odorant dilution (vol/vol): 1/100
# Description: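 Single sensillum recordings from olfactory sensory neurons. The neurons sit in the maxillary palp or antennal sensilla of D. melanogaster (wild type, mutants, or at1 empty-neuron lines expressing Or42a homologs or the A181D S307P mutant) and of four Scaptomyza species. Each odorant was given as a 1 s pulse from 20 µl loaded on filter paper at 1:100 vol/vol, diluted in mineral oil (γ-hexalactone in DMSO). Spikes were counted in a 0.5 s window starting 0.2 s after onset, background was subtracted, the count was doubled, and the mean solvent-control response was subtracted.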
row,Target,control-subtracted net OSN firing rate [spikes/s]
1,S. pallida pb2a-like,8.33 ± 6
2,S. montana pb2a-like,1 ± 8.5
3,S. flava pb2a-like,1.67 ± 6.6
4,S. pallida pb3a-like,109 ± 24
5,S. pallida pb3b-like,-10 ± 14
6,S. montana pb1b-like,-11.3 ± 8.9
7,"Or67dGal4, UAS-Sfla Or42a4 at1",179 ± 43
8,Canton-S (D. melanogaster) pb2b,0.857 ± 11
9,S. pallida pb1b-like,-6.67 ± 7.2
10,S. pallida pb2b-like,6.67 ± 10
11,S. montana pb3b-like,8.33 ± 8.7
12,S. hsui pb3a-like,147 ± 24
13,S. flava pb2b-like,15 ± 14
14,S. hsui pb1b-like,-16.3 ± 10
15,"Or67dGal4, UAS-Sfla Or42a2 at1",3.14 ± 12
16,S. hsui pb3b-like,-5 ± 4.2
17,Canton-S (D. melanogaster) pb3b,-0.833 ± 5.7
18,Canton-S (D. melanogaster) pb1b,-5.33 ± 9

row,Target,control-subtracted net OSN firing rate [spikes/s]
1,S. flava pb1a-like,152 ± 26
2,S. montana pb1a-like,145 ± 34
3,S. hsui pb2a-like,10 ± 12
4,S. flava pb1b-like,-17.7 ± 8.2
5,Canton-S (D. melanogaster) pb1a,124 ± 31
6,S. pallida pb1a-like,103 ± 25
7,Canton-S (D. melanogaster) pb3a,0.167 ± 5.6
8,S. flava pb3b-like,26 ± 42
9,S. flava pb3a-like,-3.33 ± 9.6
10,"Or67dGal4, UAS-Dmel Or42a at1",110 ± 52
11,Canton-S (D. melanogaster) pb2a,4.86 ± 9.6
12,S. hsui pb1a-like,115 ± 18
13,S. montana pb3a-like,3 ± 5.5
14,S. montana pb2b-like,5.67 ± 5.1
15,S. hsui pb2b-like,15 ± 15
16,"Or67dGal4, UAS-Sfla Or42a3 at1",144 ± 32
17,"Or67dGal4, UAS-Spal Or42a at1",205 ± 10
